Screening data from PubChem.
ABCB6 inh MLPCN: human ABCB6 transporter inhibition; Q9NP58; K562-ABCB6 porphyrin accumulation, flow cytometry, 1 h; hits give low values; fluorescence ratio to DMSO, % at 10 µM; 0.19% of 360,000 active;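 active means fluorescence ratio to DMSO below 75%, the collection mean minus 3 SD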;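 further: signal is porphyrin accumulated inside mitochondria; 100% equals median channel fluorescence of DMSO control wells; lower ratio means ABCB6 inhibition with less porphyrin fluorescence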
VLA-4 inh: inhibition in a human VLA-4 binding assay; P13612; VLA-4 expressing cells, ligand binding flow cytometry; inhibition, % (about 7 µM as worked out from the volumes in the protocol); 0.2% of 330,000 active; AID 2557; in the data active means inhibition above about 50%
PG9 binder: small molecules binding HIV-1 gp120 antibody PG9 | inhibition, % at 6.7 µM | 0.43% of 360,000 active | TR-FRET gp120-PG9 antibody binding | AID 624416; in the data active means inhibition above about 8.5%
NR1D1 modulator: modulates human Rev-erb alpha binding to DNA. Rev-erbα–FITC-DNA binding, fluorescence polarization, 90 min. activity, % at 10 µM. 0.79% of 370,000 active;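 active means activity above about 14%, limit read from the data; passing the limit was not always enough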;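 further: 0% = DMSO wells with 35 nM protein and 100% = DMSO wells with 750 nM protein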
Target sequence (P20393 whole entry, looked up): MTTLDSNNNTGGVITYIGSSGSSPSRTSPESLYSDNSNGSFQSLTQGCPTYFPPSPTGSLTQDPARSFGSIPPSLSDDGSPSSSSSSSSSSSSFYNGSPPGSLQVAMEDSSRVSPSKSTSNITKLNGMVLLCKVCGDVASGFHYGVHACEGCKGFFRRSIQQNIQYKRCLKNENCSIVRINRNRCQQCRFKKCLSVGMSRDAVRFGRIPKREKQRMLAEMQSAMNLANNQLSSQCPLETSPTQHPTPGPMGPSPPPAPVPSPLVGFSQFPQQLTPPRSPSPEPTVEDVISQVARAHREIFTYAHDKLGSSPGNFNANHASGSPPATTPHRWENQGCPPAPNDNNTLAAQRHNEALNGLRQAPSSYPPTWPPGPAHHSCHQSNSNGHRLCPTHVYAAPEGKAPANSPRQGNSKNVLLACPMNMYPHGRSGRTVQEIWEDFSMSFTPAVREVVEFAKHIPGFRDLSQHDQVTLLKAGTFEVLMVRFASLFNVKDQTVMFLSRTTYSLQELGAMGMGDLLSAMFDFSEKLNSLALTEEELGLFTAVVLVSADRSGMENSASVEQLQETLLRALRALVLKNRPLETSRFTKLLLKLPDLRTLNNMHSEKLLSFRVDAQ
Exocytosis inh: lytic granule exocytosis inhibition; TALL-104 LAMP-1 surface exposure, flow cytometry; cells stimulated with thapsigargin and PMA; inhibition, % at 10 µM; 0.66% of 360,000 active; AID 651702;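 active means inhibition above about 55%, limit read from the data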
PG9 bind confirm: confirmation of small molecules binding HIV-1 gp120 antibody PG9. shares compounds with PG9 binder. TR-FRET PG9 antibody binding, biochemical. inhibition, % at 6.7 µM. 90% of 1,500 active; in the data active means inhibition above about 9%
PGV04 counter: binds control antibody PGV04 in PG9 binder counter-screen; shares compounds with PG9 binder; AID 651604; TR-FRET PGV04 antibody-gp120 binding, biochemical; 95% of 1,500 active; inhibition, % at 6.7 µM; in the data active means inhibition above about 9.5%
PG9 binder DR: small molecules binding HIV-1 gp120 antibody PG9 | TR-FRET PG9 antibody-gp120 binding inhibition | shares compounds with PG9 binder | IC50, µM | 95 tested, under 10 active | AID 651848; in the data active means IC50 below about 10 µM
PGV04 DR counter: PGV04 binding, dose response counter-screen; shares compounds with PG9 binder; TR-FRET binding to control antibody PGV04; IC50, µM; 20% of 95 active; AID 651937
PG126 DR counter: counter-screen for PG9 binders: binding to control antibody PG126 | 20% of 95 active | IC50, µM | TR-FRET binding to antibody PG126, counterscreen | shares compounds with PG9 binder | AID 651939
* = called active by the depositor; i = inactive; x = not tested or not shown. The list is not random: actives were taken first. Their share in the collection is about 2%. Unless noted, no stated cut-off is given here; in the data, active means IC50 below about 9 µM; inactive means the rest.

SMILES	ABCB6 inh MLPCN	VLA-4 inh	PG9 binder	NR1D1 modulator	Exocytosis inh	PG9 bind confirm	PGV04 counter	others
CCOc1ccc(-c2nc(CCl)cs2)cc1	97.0	11.0	-1.2	-3.9	-1.7	x	x
O=C1c2c(O)cccc2C(C2OC(CO)C(O)C(O)C2O)c2cc(CO)cc(O)c21 (stereo not drawn)	x	x	x	0.4	x	x	x
Cc1cccc(NC(=O)CSc2nc3nc4c(cc3c(=O)n2-c2ccccc2)CCCC4)c1	94.0	0.4	29.0*	22.0	-1.1	25.0*	38.7*
Cc1cc(N2C(=O)C(O)=C(C(=O)c3ccco3)C2c2ccccc2F)no1 (stereo not drawn)	105.0	2.9	10.2*	-3.8	3.4	9.8*	27.6*
Cc1ccccc1-c1ccc2c(c1)[C@@H]1C[C@H]3[C@@H](CN1CC2)[C@H](C)ON3C	x	x	-2.9	-1.2	x	x	x
N#Cc1cccc(NC(=O)OCCCN2CCC3(CCCCC3)C2=O)c1	x	x	x	-0.6	x	x	x
CCN1Cc2nnn(CC3CCCCC3)c2-c2ccccc2S1(=O)=O	x	x	x	9.6	x	x	x
O=C(O)CCSc1ccc2ccccc2n1	95.0	-9.1	18.0*	-2.7	-0.5	18.8*	20.2*
CCc1ccc([C@H]2[C@@H]3C(=O)C[C@@H]4C(=O)N(CC)C(=O)[C@@H]4[C@@H]3CN2S(=O)(=O)c2ccc(C)cc2)cc1	99.0	x	-1.3	-2.8	-3.3	x	x
Cc1ccc(C)c(C(=O)COC(=O)c2cc([N+](=O)[O-])ccc2N2CCOCC2)c1	95.0	-20.6	-0.8	12.7	-2.2	x	x
O=C(COc1ccccc1Br)NCc1ccccn1	102.0	-1.7	-0.3	3.8	-4.5	x	x
Cc1ccc(-n2nc3c(c2NC(=O)c2ccccc2Br)CS(=O)C3)cc1 (stereo not drawn)	104.0	26.4	8.8*	-1.7	3.5	7.8	14.9*
Cc1ccc(-c2nsc(SCC(=O)NCc3ccc4c(c3)OCO4)n2)cc1	98.0	14.1	15.8*	1.1	-3.1	17.7*	21.0*
COc1ccc(C2Nc3ccccc3C(=O)N2c2ccccc2)cc1CSc1ccccn1 (stereo not drawn)	96.0	11.7	0.8	11.4	-4.2	x	x
C=CCn1c(SCC(=O)N2CC(=O)Nc3ccccc32)nc2scc(-c3ccccc3)c2c1=O	109.0	-7.0	-1.9	1.5	0.7	x	x
Cc1cc(N2C(=O)C(O)=C(C(=O)c3ccco3)C2c2ccc(Cl)cc2)no1 (stereo not drawn)	96.0	6.4	16.3*	-2.3	-0.8	29.7*	40.5*
Cc1ccc(CN2CCS(=O)(=O)CC2)cc1	90.0	-0.9	10.7*	-0.5	-0.9	5.7	12.6*
O=C(NCCN1Cc2ccccc2C1=O)c1cccs1	92.0	10.2	50.0*	-5.1	8.8	10.1*	11.2*
O=C(CSc1nc(-c2ccccc2)nc2ccccc12)Nc1cccc(C(=O)O)c1	105.0	16.5	15.6*	-3.0	2.3	14.9*	22.0*
CC(=O)c1c(OC(=O)c2ccccc2)ccnc1C(F)(F)F	89.0	37.1	9.2*	-2.8	-1.4	10.5*	11.1*
COc1ccc(N2CCN(c3cc(C)c4cccc(C)c4n3)CC2)cc1	100.0	8.4	2.4	-1.0	0.2	x	x
Cc1ccc(-n2c(=S)[nH]c3c(oc4ccccc43)c2=O)cc1	98.0	-9.1	17.7*	1.3	-2.3	16.8*	7.2	PG9 binder DR=>67;PGV04 DR counter=>67;PG126 DR counter=>67
Cc1ccccc1NC(=O)c1c(C)nc(SCC(=O)OCc2ccccc2)c(C#N)c1-c1ccc(F)cc1	97.0	7.5	-1.4	5.7	1.9	x	x
CC(CCC(=O)O)[C@H]1CCC2C3C(=O)C[C@@H]4CC(=O)CC[C@]4(C)C3CC(=O)[C@@]21C (stereo partly drawn)	x	x	x	2.7	x	x	x
Nc1ccn(C2CCCCO2)c(=O)n1 (stereo not drawn)	89.0	x	13.9*	2.8	-5.9	6.2	7.5
SMILES	ABCB6 inh MLPCN	VLA-4 inh	PG9 binder	NR1D1 modulator	Exocytosis inh	PG9 bind confirm	PGV04 counter	others
CCN1CCN(C(=O)NC(C(=O)N[C@H]2C(=O)N3C(C(=O)O)=C(CSc4nnnn4C)CSC23)c2ccc(O)cc2)C(=O)C1=O (stereo partly drawn)	x	x	x	-8.4	x	x	x
COC(=O)c1ccc2c(C3(c4c[nH]c5ccccc45)CCN(C(=O)OC(C)(C)C)CC3)c[nH]c2c1	x	x	x	1.7	x	x	x
CCn1c(SCC(=O)Nc2cc(C)on2)nc2sc3c(c2c1=O)CCCC3	99.0	15.4	9.2*	14.8	-3.2	8.2	23.8*
O=c1c2oc3ccccc3c2[nH]c(=S)n1-c1ccccc1	101.0	0.3	17.4*	7.6	-1.9	14.4*	13.1*	PG9 binder DR=i;PGV04 DR counter=i;PG126 DR counter=i
N#Cc1cnn2c(N)c(-c3ccc(Cl)cc3)cnc12	97.0	2.3	15.5*	0.8	-2.2	24.3*	42.8*
CCOC(=O)CS(=O)(=O)c1nc(-c2ccccc2)cc(C(F)(F)F)n1	92.0	36.5	1.0	0.5	29.9	x	x
COc1cc(C(=O)Nc2nc3ccc(C)cc3s2)ccc1OCc1c(C)noc1C	85.0	-29.6	11.5*	14.0	-3.8	20.9*	25.8*
C=CCOC(=O)N[C@H](c1ccccc1)[C@H](C)/C=C/CC(=O)OC	x	x	x	-0.1	x	x	x
COc1ccc(-n2c(SCC(=O)Nc3ccc(Oc4ccccc4)cc3)nnc2-c2ccccc2)cc1	x	x	x	1.2	x	x	x
COC(=O)[C@]12C[C@H](CC(=O)NCc3ccc(C)o3)C(=O)N(Cc3ccco3)C1=C[C@H](C(C)C)O[C@@H]2C1CC1	x	x	x	1.0	x	x	x
CC(=O)c1ccc(NC(=O)CSc2nc(N)c3cc4c(nc3n2)CCCC4)cc1	95.0	10.1	22.3*	-2.4	-5.8	14.2*	26.4*
CC1(C)Cc2nc3sc4c(SCC(=O)NCc5ccccc5)ncnc4c3cc2CO1	97.0	18.8	48.4*	-2.8	10.3	86.2*	87.9*
COc1ccc(Br)cc1-c1nc(CCl)cs1	100.0	-9.4	10.3*	6.2	-0.9	15.8*	20.1*
COc1ccc(-n2c(SCC(=O)NCC3CCCO3)nnc2-c2ccncc2)cc1 (stereo not drawn)	x	x	x	-3.4	x	x	x
CCOC(=O)c1c(C)[nH]c(C(=O)COC(=O)COc2ccc(OC)cc2)c1C	100.0	7.9	34.5*	-2.2	-0.2	35.2*	53.2*
Brc1ccc(Br)c2cnccc12	97.0	x	13.1*	17.5	-1.4	26.2*	35.0*
COC(=O)Cc1c(C)c2c(O)cc(C)cc2oc1=O	96.0	10.0	10.4*	-0.6	-1.2	18.1*	17.6*	PG9 binder DR=i;PGV04 DR counter=i;PG126 DR counter=i
